The sample as a whole holds a higher share of hits than the screen did.
Shiga inhibitor = Shiga toxin inhibition; Vero cells, Shiga toxin protein synthesis inhibition reporter; inhibition, % at 38.7 µM; actives 9.2% (n = 290,000); AID 2315; in the data active = inhibition mostly above about 28%, no sharp cut-off; inactive = mostly below about 43%; also: 0% is about no effect
LmPK inhibitor = blocks Leishmania mexicana pyruvate kinase activity; purified LmPK, Kinase-Glo ATP luminescence, 1 h; Potency, µM (doses to about 57.5 µM), for the others: at the top dose activity change, negative = inhibition, usual class: inhibitors; actives 0.37% (n = 290,000); AID 1721; active = well fitted curve in the direction sought with a large enough effect; inconclusive = small, poorly fitted or top-dose-only effect, or another doubt; inactive = no such curve, though single readings can be large; an effect the other way counts as inactive or inconclusive; also: potency is read from the fitted curve at half-maximal effect; % is scaled to controls: 0 for no effect and ±100 for the full control effect
Target sequence (Q27686 whole entry, looked up): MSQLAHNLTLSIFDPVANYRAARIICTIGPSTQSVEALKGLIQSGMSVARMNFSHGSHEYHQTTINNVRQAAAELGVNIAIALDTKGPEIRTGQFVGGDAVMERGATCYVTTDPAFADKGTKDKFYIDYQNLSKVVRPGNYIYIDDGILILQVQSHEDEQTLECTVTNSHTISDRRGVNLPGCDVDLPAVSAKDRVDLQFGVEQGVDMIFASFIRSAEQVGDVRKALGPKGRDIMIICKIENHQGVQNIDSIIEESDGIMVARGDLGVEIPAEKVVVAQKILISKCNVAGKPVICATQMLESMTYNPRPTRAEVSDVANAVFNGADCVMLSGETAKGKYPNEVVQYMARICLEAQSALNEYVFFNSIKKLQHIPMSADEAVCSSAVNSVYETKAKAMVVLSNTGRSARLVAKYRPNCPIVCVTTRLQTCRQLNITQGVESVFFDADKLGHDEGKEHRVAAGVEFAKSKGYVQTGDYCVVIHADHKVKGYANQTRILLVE
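Pyruvate kinase activity monitored as ATP production (luciferase luminescence). Conditions: 0.1 nM enzyme, 0.5 mM PEP, 0.1 mM ADP, 1 h, RT; normalized against uninhibited and no-enzyme wells.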
Tb PYK inh = blocks Trypanosoma brucei pyruvate kinase; TbPYK enzyme, Kinase-Glo Plus ATP luminescence, 45 min; Q57TT1; Potency, µM (top dose mostly 76.8 µM), for inactives: top-dose activity, negative = inhibition, most hits filed as inhibitors; actives 0.12% (n = 410,000); active = well fitted curve in the direction sought with a large enough effect; inconclusive = small, poorly fitted or top-dose-only effect, or another doubt; inactive = no such curve, though single readings can be large; an effect the other way counts as inactive or inconclusive; also: potency is read from the fitted curve at half-maximal effect; % is scaled to controls: 0 for no effect and ±100 for the full control effect; nearly all actives have a fitted effect of over 50% in size
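TbPYK + substrate in 50 mM TEA pH 7.2, 100 mM KCl, 10 mM MgCl2, 0.05% BSA, 0.01% Tween-20; cpd pinned; ADP 130 uM final; 45 min RT; Kinase-Glo Plus 10 min; luminescence endpoint.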
CHX counter = affects cycloheximide protein synthesis inhibition readout, counter-screen | cell reporter, cycloheximide protein synthesis inhibition counterscreen | max response, % | actives 12% (n = 300,000) | AID 2314; in the data active = max response mostly above about 13%, no sharp cut-off; inactive = mostly below about 14%; also: read at 38.3 µM for the half of the compounds with a filed dose; 0% is about no effect
SARS PLP yeast = inhibitors of SARS-CoV papain-like protease in yeast | actives 0.19% (n = 330,000) | Potency, µM (top dose mostly 32.9 µM), inactives show at the top dose activity, positive = growth rescue, hits mostly activators | S. cerevisiae expressing SARS-CoV PLpro, growth rescue; also: potency is read from the fitted curve at half-maximal effect; 0% is about no effect; nearly all actives have a fitted effect of over 55% in size
NS1 inh = inhibitors of influenza NS1 protein function; actives 0.4% (n = 270,000); Potency, µM (top dose mostly 46.1 µM), inactives show top-dose activity, positive = more growth; also: potency is read from the fitted curve at half-maximal effect; actives are rising curves; nearly all actives have a fitted effect of over 50% in size
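Growth recovery, yeast-based: influenza A NS1 expressed in S. cerevisiae causes slow growth, and suppressors are detected by OD600. The parent strain without NS1 is used as positive control.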
An asterisk follows results filed as active; ? = inconclusive; · = no result shown; [ ] = another dose, or the depositor's remark. Unless noted, calls follow the shape of the full dose curve.

SMILES	Shiga inhibitor	LmPK inhibitor	Tb PYK inh	CHX counter	SARS PLP yeast	NS1 inh
O=C(NNC(=S)Nc1ccccc1Cl)c1ccccc1	77.6*	-3.3%	3.5%	43.3*	-4.2%	-4.9%
O=C1CCC(C(=O)N2CCCO2)CN1Cc1cccc(C(F)(F)F)c1 (centres undefined)	44.1*	0.0%	1.0%	29.0*	-5.3%	5.7%
O=C(COc1ccc(Cl)cc1Br)NCC(c1ccco1)N1CCCC1 (centres undefined)	·	·	6.0%	·	3.2%	·
CCOc1cccc(C2C(C(=O)c3ccc(C)o3)=C(O)C(=O)N2c2nnc(C)s2)c1 (centres undefined)	·	·	13.6%	·	·	·
Cc1ccc(S(=O)(=O)N(C)CC(=O)N2CCCCCCC2)cc1	·	·	-2.6%	·	-3.9%	·
CC(=O)c1ccc(NC(=O)CCCN2C(=O)COc3ccc(C)cc32)cc1	-1.3	-2.9%	3.5%	11.5	-0.9%	-4.7%
COc1ccc(Cl)cc1NC(=O)C(C)N1CCN(c2ccccn2)CC1 (centres undefined)	-6.4	-0.9%	0.0%	-2.6	-3.8%	-39.3%
CCOC(=O)c1nn(-c2ccccc2)cc1O	55.5*	-6.1%	-5.0%	22.9*	-1.1%	-0.1%
CC(=O)NC(=S)NNC(=O)COc1ccc([N+](=O)[O-])cc1	-18.4	6.7%	?	-0.5	2.1%	·
C/C(=N\Nc1ccc(C)c(Cl)c1)c1ccncc1	39.3	0.1%	-0.1%	29.9*	-35.4%	-72.9%
Cc1ccc(OCc2cc(C(=O)N(C)Cc3cnn(-c4ccccc4C)c3)no2)cn1	34.9	2.9%	-1.1%	20.0*	-4.5%	-35.4%
COc1ccc2oc(=O)c(-c3nnc(NCc4ccco4)s3)cc2c1	62.5*	-3.7%	-4.2%	31.1*	-1.6%	-2.7%
CC(=O)N(Cc1ccco1)c1nc(C(=O)Nc2ccc(Cl)cc2)c(C)s1	95.1*	0.0%	-1.2%	45.6*	-12.4%	-8.0%
CC(C)C(=O)Nc1nnn(C)n1	15.7	0.0%	-6.2%	-2.4	-7.5%	2.2%
CCCCC(=O)Nc1nnc(-c2ccc(OC)cc2)s1	35.0*	6.6%	1.2%	22.7	-18.3%	-1.1%
Cc1ccc2nc(/C(C#N)=C\c3ccc(N4CCOCC4)o3)[nH]c2c1	46.6*	-10.3%	-8.5%	46.4*	2.7%	?
CCc1nnc(NC(=O)CSc2nc(C)cc(C)c2C#N)s1	40.0	2.2%	-0.6%	15.3*	-1.5%	·
COc1ccc(OC)c(-n2c(-c3ccccc3)n[nH]c2=S)c1	-7.8	2.24µM*	11.2µM*	-1.3	-5.4%	2.6%
COc1ccc(/C=N\NC(=O)c2ccccc2)cc1COc1ccc(F)cc1	198.0	5.5%	-0.9%	27.2*	4.5%	-40.3%
C/C(CC(=O)Nc1ccc(N(C)C)cc1)=N\NC(=O)c1ccc(Cl)cc1Cl	19.3	5.9%	-7.5%	17.5	-14.5%	2.4%
O=C(c1nc2ccccc2s1)N1CCN(c2ccccn2)CC1	28.7*	-4.2%	33.1%	20.7*	-3.0%	-10.7%
Cc1cc(NC(=O)C2CC2)n(-c2nc3ccccc3s2)n1	36.5*	-0.9%	-7.9%	18.1*	-0.2%	·
O=C(Nc1ccccc1N1CCCC1)c1ccc(Br)o1	21.5	-2.7%	1.4%	9.2*	-14.4%	-5.8%[9.22 µM]
CCOc1ccc(NC(=O)c2ccc(NC(=S)NC3CCCCC3)cc2)cc1	35.6	0.7%	-4.2%	23.7*	-0.4%	4.3%
Cc1ccc(-c2csc3ncnc(SCC(=O)NCC4CCCO4)c23)cc1 (centres undefined)	·	·	0.5%	·	4.7%	·
SMILES	Shiga inhibitor	LmPK inhibitor	Tb PYK inh	CHX counter	SARS PLP yeast	NS1 inh
Cn1ncc(Br)c1C(=O)OCC(=O)Nc1nc(-c2ccccc2)cs1	30.7*	0.3%	-0.6%	18.7*	-5.9%	6.3%
COc1ccc(C(C)(O)c2nc(-c3ccoc3)cs2)cc1 (centres undefined)	·	·	-0.4%	·	·	·
O=c1[nH]c2ccccc2nc1CCc1ccccc1	70.7*	-2.6%	-3.2%	24.2*	-4.4%	·
CC1=NN(C(N)=S)C(=O)C1N=Nc1ccc(O)cc1 (centres undefined)	32.4*	-2.9%	-2.7%	23.6*	-1.1%	6.3%
O=S(=O)(Nc1cccc(-c2cn3ccsc3n2)c1)c1ccc(F)cc1	105.9*	6.0%	-20.1%	25.4*	-4.9%	-0.5%
Nc1nc(SCC(=O)N2CCCc3ccccc32)[nH]c(=O)c1-c1ccccc1	54.0*	1.2%	-5.7%	34.4*	3.1%	-4.8%
CCOC(=O)c1nn(-c2ccc(Cl)cc2)cc1O	101.2*	-6.7%	-9.4%	56.0*	-0.8%	-5.8%
